Data taken from the supplement of paper PMC11732987, “Enantioselective OTUD7B fragment discovery through chemoproteomics screening and high-throughput optimisation” (Communications Chemistry, 2025).

Experiments:
Experiment in all cases: log2 ratio of Biotin-Ahx-Ub-VS probe labelling (fragment/DMSO); higher = less target engagement (more negative = stronger competition), active = hit call of the paper (q ≤ 0.05, log2 ratio ≤ -1)
Details in all cases: compound concentration: 200 uM; treatment time: 3 h
USP19 = molecular target: T1, USP19 (UniProt O94966)
T1 sequence (whole entry): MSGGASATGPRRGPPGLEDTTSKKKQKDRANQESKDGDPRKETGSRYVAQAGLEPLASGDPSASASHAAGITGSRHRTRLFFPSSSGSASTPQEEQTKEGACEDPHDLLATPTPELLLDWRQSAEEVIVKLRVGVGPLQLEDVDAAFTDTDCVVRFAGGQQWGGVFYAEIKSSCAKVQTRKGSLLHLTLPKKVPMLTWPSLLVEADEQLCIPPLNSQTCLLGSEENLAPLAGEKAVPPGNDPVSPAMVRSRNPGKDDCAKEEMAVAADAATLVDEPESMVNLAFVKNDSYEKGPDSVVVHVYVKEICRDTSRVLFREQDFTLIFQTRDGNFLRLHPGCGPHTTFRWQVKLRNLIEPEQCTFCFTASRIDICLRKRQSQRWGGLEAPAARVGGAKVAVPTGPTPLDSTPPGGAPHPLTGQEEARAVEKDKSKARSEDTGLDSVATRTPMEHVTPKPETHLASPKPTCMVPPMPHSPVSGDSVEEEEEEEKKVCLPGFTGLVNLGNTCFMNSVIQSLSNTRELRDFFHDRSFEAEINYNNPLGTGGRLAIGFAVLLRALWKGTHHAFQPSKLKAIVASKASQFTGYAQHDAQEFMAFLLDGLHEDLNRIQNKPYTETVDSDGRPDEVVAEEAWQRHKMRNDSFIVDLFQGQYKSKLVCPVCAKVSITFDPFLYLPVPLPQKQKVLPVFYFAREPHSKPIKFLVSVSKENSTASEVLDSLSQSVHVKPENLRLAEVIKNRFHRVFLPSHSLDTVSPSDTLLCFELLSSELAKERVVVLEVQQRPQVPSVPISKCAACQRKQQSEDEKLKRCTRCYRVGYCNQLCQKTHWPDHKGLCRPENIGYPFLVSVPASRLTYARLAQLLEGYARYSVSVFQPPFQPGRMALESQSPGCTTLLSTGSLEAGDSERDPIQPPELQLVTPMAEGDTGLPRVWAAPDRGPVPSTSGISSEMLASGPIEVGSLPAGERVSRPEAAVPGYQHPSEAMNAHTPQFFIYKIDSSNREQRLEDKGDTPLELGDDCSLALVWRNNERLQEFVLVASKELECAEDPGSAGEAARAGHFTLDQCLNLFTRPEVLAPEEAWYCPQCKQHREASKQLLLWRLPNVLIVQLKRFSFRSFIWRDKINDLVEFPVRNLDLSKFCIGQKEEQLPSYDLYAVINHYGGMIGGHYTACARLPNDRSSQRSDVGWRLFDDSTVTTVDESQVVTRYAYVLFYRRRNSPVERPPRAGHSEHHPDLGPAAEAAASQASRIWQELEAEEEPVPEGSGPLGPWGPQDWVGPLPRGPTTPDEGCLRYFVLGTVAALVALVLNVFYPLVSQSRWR
How it was run: (§1)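 Triplicate samples of HEK293T lysate, 495 µg each, received fragment at 200 µM or vehicle for 3 h, followed by Biotin-Ahx-Ub-VS (0.5 µM final) for 1 h. After NeutrAvidin enrichment of labelled DUBs and LysC/trypsin digestion, peptides were run by diaPASEF LC-MS/MS. The values are average log2 fragment/vehicle ratios from global-median-normalised Spectronaut label-free quantities, tested by unpaired t-test on proteins having ≥2 unique peptides.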

USP24 = USP24 (UniProt Q9UPU5)
How it was run: as §1

USP25 = molecular target: T2, USP25 (UniProt Q9UHP3)
T2 sequence (whole entry): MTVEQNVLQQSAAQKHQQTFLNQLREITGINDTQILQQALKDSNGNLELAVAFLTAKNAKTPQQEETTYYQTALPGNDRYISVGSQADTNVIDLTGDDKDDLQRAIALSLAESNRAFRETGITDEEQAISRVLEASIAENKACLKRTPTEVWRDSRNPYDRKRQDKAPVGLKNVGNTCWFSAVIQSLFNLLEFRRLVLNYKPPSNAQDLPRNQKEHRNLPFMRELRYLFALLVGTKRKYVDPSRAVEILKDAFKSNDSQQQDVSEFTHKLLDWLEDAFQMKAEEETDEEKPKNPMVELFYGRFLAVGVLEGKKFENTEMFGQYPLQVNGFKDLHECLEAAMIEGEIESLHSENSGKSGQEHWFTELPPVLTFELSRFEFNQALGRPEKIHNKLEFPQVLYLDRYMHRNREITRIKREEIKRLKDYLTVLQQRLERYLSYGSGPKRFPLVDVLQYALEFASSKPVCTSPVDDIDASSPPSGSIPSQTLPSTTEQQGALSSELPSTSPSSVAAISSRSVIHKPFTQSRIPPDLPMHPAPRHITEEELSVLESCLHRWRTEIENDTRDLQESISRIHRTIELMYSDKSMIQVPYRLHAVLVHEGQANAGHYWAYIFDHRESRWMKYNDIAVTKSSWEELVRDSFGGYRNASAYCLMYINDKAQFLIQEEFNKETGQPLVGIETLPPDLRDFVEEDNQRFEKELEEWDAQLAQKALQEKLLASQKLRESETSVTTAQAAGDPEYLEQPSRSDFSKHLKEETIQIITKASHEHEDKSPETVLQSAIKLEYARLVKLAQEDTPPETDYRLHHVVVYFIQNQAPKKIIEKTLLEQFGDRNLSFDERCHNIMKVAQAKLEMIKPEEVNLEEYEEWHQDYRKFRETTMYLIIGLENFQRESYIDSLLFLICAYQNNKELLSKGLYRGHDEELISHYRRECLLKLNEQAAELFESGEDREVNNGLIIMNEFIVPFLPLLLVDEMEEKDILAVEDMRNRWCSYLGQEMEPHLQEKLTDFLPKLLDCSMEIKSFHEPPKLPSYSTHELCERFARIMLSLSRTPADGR
How it was run: as §1

USP28 = molecular target: T3, USP28 (UniProt Q96RU2)
T3 sequence (whole entry): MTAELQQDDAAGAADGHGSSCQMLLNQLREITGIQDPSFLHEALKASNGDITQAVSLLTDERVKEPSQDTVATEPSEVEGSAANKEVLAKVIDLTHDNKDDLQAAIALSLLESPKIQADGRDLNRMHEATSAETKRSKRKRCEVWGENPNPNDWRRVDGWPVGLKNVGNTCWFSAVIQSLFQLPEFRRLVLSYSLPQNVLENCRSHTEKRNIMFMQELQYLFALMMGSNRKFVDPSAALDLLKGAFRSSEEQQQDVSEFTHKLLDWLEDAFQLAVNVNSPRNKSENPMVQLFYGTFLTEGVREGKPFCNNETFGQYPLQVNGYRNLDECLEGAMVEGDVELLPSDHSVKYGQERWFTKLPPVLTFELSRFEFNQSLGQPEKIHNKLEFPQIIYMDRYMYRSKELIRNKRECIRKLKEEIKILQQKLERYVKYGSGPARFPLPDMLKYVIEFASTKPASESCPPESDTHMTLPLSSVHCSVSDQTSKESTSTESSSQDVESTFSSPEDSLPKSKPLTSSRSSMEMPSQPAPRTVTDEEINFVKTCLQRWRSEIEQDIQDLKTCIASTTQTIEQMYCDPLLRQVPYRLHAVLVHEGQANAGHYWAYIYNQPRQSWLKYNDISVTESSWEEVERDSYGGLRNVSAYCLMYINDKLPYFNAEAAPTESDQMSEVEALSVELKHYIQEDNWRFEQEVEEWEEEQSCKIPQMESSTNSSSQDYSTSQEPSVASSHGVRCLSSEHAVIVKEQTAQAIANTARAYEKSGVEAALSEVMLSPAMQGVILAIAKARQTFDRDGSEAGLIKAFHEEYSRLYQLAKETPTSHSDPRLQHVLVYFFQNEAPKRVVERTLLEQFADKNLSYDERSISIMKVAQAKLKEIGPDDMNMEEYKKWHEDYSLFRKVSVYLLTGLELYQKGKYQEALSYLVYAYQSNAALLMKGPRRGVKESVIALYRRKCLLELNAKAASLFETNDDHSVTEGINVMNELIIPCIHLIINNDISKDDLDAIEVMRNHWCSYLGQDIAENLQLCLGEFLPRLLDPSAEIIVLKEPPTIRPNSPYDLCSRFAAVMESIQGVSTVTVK
How it was run: as §1

Measured: log2 ratio of Biotin-Ahx-Ub-VS probe labelling

Chain of USP24 (Q9UPU5 whole entry): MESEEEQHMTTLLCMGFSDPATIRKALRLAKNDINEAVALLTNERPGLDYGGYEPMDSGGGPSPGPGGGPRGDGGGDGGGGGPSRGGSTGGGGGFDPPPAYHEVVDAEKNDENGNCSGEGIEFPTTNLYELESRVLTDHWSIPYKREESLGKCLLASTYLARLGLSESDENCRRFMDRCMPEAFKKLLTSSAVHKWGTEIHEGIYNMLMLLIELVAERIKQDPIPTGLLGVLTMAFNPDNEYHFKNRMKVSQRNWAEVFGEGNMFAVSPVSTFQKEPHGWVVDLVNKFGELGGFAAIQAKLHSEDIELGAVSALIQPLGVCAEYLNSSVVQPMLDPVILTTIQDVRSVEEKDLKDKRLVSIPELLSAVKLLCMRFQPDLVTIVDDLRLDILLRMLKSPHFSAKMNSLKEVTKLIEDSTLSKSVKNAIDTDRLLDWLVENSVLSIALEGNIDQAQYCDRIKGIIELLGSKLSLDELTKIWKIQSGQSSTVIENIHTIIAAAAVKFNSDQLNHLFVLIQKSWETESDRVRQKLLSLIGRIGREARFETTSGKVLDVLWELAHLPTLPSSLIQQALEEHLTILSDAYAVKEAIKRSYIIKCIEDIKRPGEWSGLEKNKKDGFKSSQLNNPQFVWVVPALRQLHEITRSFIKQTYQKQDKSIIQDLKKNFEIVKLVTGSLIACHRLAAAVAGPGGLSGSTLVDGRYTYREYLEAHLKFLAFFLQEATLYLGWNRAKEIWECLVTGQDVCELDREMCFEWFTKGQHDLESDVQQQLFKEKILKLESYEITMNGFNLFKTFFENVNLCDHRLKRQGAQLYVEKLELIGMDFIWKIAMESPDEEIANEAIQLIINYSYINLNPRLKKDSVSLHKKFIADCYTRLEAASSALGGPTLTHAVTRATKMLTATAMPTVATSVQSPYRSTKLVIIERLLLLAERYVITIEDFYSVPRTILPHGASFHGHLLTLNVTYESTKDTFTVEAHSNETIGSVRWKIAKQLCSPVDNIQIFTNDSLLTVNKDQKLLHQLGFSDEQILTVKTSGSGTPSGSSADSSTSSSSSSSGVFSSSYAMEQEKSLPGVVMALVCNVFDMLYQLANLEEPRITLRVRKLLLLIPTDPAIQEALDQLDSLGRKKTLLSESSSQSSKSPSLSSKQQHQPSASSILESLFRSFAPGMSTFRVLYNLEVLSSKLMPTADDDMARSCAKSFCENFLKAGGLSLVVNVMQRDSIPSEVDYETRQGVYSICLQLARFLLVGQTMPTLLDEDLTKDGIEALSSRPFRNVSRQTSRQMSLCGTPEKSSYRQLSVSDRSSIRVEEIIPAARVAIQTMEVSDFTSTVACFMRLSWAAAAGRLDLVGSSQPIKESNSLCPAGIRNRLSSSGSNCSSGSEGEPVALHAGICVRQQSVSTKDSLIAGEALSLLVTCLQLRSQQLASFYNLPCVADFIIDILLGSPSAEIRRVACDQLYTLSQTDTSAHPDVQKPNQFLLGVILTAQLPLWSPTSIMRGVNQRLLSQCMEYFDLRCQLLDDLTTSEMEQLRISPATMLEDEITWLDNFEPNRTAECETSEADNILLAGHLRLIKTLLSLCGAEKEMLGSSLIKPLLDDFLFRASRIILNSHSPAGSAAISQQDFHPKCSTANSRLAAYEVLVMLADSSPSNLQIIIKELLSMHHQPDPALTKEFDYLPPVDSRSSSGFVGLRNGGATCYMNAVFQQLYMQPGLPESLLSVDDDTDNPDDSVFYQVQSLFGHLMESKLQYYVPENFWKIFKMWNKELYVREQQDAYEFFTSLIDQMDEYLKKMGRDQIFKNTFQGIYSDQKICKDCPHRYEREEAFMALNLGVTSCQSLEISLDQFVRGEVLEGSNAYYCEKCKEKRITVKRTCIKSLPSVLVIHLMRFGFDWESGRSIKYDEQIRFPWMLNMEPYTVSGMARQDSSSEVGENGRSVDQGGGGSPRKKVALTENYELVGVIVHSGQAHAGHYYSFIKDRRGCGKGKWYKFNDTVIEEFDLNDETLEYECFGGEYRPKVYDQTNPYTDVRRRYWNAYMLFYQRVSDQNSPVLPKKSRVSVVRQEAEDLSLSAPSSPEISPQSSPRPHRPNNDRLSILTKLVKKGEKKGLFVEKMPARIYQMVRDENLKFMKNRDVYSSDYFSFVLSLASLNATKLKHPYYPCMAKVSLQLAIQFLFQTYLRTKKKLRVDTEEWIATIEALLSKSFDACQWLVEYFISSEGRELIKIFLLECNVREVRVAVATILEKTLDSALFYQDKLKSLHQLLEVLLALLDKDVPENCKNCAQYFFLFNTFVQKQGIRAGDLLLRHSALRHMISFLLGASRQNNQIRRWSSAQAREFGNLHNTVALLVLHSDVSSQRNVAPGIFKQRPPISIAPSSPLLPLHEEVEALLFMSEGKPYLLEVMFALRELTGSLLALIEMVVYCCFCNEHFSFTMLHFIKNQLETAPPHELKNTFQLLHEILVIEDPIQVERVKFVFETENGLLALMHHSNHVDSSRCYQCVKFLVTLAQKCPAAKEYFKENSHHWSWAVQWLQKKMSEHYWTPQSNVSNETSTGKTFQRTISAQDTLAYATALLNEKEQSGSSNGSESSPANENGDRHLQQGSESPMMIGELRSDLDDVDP

CN(C)C(=O)c1ccc(CNC(=O)CCl)cc1
inactive: USP19 0.123 | USP24 0.117 | USP25 -0.513 | USP28 -0.359
